In PubChem BioAssay AID493001 (Johns Hopkins Ion Channel Center, 2010) one finds calcium response (agonist-mode artifact) data, which are given here for 87 compounds.

SMILES strings stand for the structures. Among all 1,900 compounds or so, about 430 (23%) were called active.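 Rule for the calls: active = duplicate-averaged calcium rise in uninduced cells above buffer wells' mean plus 5 SD; inactive = the rest.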 The list is a sample of the results.

A short description of the experiment: compound-evoked calcium rise in non-induced M3R cells, confirmation, artefact control for RGS4 inhibitor project, cell-based, HEK293 M3R, no carbachol, second counter-screen (AID 493001). As to conditions: Fluo-4 calcium, at 10 µM; stronger effect = higher value, normalised: buffer wells 0%, carbachol wells 100%. In general terms: Counterscreens check selectivity or assay interference.
For `C=CCOc1ccc(/C=C2/C(=O)ON=C2C)cc1OCC`, the calcium response (agonist-mode artifact) was 10% (active).
As to `CCc1ccc2oc(-c3ccc(N)cc3)nc2c1`, the calcium response (agonist-mode artifact) entry is “inactive”.
As to `Cc1ccc(Nc2nc(N)nc(CSc3nnc(C)s3)n2)cc1`, the calcium response (agonist-mode artifact) result is “inactive”.
As for `Cc1ccc(Nc2nc(N)nc(CN3CCN(Cc4ccccc4)CC3)n2)cc1Cl`, the calcium response (agonist-mode artifact) entry is “inactive”.
`Cc1cc(-c2n[nH]c(=S)n2/N=C/C(Br)=C/c2ccccc2)n[nH]1`: the calcium response (agonist-mode artifact) entry was “inactive”.
In the case of `CCn1c(O)c(N=NC2=NC(=O)CS2)c2cc(C)ccc21`, the calcium response (agonist-mode artifact) entry is “inactive”.
As to `COc1cc(Br)cc(/C=N/c2ncn[nH]2)c1O`, the calcium response (agonist-mode artifact) result was “inactive”.
For `O=C(O)c1ccc2c(=O)n3c(nc2c1)/C(=C/c1ccc(Cl)c([N+](=O)[O-])c1)CC3`, the calcium response (agonist-mode artifact) result was “inactive”.
With `CCc1ccc(C2C(C#N)=C(N)N(N3CCOCC3)C3=C2C(=O)CC(C)(C)C3)s1` (configuration not stated), the calcium response (agonist-mode artifact) result is “inactive”.
As for `CCOC(=O)C1=NN(c2ccc(Cl)cc2)/C(=C/C2=NCCc3cc(OC)c(OC)cc32)S1`, the calcium response (agonist-mode artifact) was 7% (active).
Consider `COc1ccccc1C1C(C#N)=C(N)Oc2c1c(-c1ccccc1)nn2-c1ccccc1` (configuration not stated), for which the calcium response (agonist-mode artifact) was 8% (active).
For `O=C(N/N=C/c1ccccc1O)/C(=C/c1ccccc1)CCO` the value was “inactive”; for `Cc1nn2c(=O)cc(COC(=O)c3ccc(NC(=O)C(C)(C)C)cc3)nc2s1`, “inactive”.
With `O=C(NCc1ccccc1)c1ccc(S(=O)(=O)Nc2cccc(C(F)(F)F)c2)cc1`, the calcium response (agonist-mode artifact) was 13% (active).
Regarding `COCCCNC(=S)N(CCN(C)C)Cc1cc2cc3c(cc2[nH]c1=O)OCCO3`, the calcium response (agonist-mode artifact) result was “inactive”.
For the compound `CCCCOC(=O)CNc1nnc(SCC(=O)OCC)[nH]c1=O`, the calcium response (agonist-mode artifact) entry was “inactive”.
For `O=C(COC(=O)c1cccc(Br)c1)Nc1cccc2c1C(=O)c1ccccc1C2=O` the value was “inactive”; for `O=C1NC(c2ccc(-c3ccccc3[N+](=O)[O-])o2)C(C(=O)c2ccc(Cl)cc2)C(O)(C(F)(F)F)N1` (configuration not stated), 7% (active); for `CCOc1ccc(/C=N/NC(=O)CSc2ccccn2)cc1O`, “inactive”.
`CCOC(=O)[C@@H]1[C@H]2COc3ccc(Br)cc3[C@H]2N2C(=O)N(c3ccc(Cl)cc3)C(=O)[C@@]12C`: the calcium response (agonist-mode artifact) entry is “inactive”.
For `CNc1nc(Nc2ccc(C)c(Cl)c2)nc(N)c1[N+](=O)[O-]` the value was “inactive”; for `CC(C)c1nc(SCC(=O)Nc2cccc(C(=O)O)c2)c2c3c(sc2n1)CCCC3`, “inactive”.
As for `C[C@H](NC(=O)c1nc[nH]c1C(=O)NCC(=O)OC(C)(C)C)c1ccccc1`, the calcium response (agonist-mode artifact) entry was “inactive”.
On to `Cc1nc(Nc2ccc(S(=O)(=O)N3CCCC3)cc2)c2nnn(Cc3ccccc3)c2n1`, for which the calcium response (agonist-mode artifact) entry was “inactive”.
As to `COc1cc(/C=C2/C(=O)NN(c3cccc(Cl)c3)C2=O)cc(Br)c1O`, the calcium response (agonist-mode artifact) was 43.5% (active).
For `Cc1c(NC(=O)c2coc(=O)c(Br)c2)c(=O)n(-c2ccccc2)n1C`, the calcium response (agonist-mode artifact) entry was “inactive”.
As for `COc1ccc(S(=O)(=O)Nc2ccc(O)c(Sc3nc4ccccc4s3)c2)cc1`, the calcium response (agonist-mode artifact) entry is “inactive”.
In the case of `COc1ccc(-c2csc(Nc3ccc(O)cc3)n2)cc1`, the calcium response (agonist-mode artifact) entry is “inactive”.
On to `COc1ccc(OC)c(S(=O)(=O)N2CCCC(C(=O)N3CCC(C(N)=O)CC3)C2)c1` (configuration not stated), for which the calcium response (agonist-mode artifact) result is “inactive”.
For the compound `CS(=O)(=O)N(CC(O)Cn1c2ccccc2c2ccccc21)c1cccc2ccccc12` (configuration not stated), the calcium response (agonist-mode artifact) entry is “inactive”.
In the case of `Brc1ccc(-c2csc(N/N=C/c3cccnc3)n2)cc1`, the calcium response (agonist-mode artifact) entry is “inactive”.
Take `COC(=O)C1CCN(C(=O)c2cc(=O)[nH]c3ccccc23)CC1`: the calcium response (agonist-mode artifact) result is “inactive”.
`O=S(=O)(Nc1nccs1)c1ccc2c(c1)OCCO2`: the calcium response (agonist-mode artifact) result is “inactive”.
With `CCOc1ccc(NC(=O)C/C(C)=N/NC(=O)Cc2cccs2)cc1`, the calcium response (agonist-mode artifact) result was “inactive”.
For `Cc1ccc(Sc2cc(N3CCOCC3)nc(-c3ccccc3)n2)cc1`, the calcium response (agonist-mode artifact) was 17% (active).
As for `CCCCC1S/C(=N/N=C/c2cccs2)NC1=O` (configuration not stated), the calcium response (agonist-mode artifact) entry is “inactive”.
For the compound `O=C(NCCCc1ccccc1)C1CCC(CNc2c(N3CCCCC3)c(=O)c2=O)CC1` (configuration not stated), the calcium response (agonist-mode artifact) result was “inactive”.
For the compound `C=CCSc1nc2c(c(=O)[nH]1)C(C(C)C)C(C#N)=C(N)O2` (configuration not stated), the calcium response (agonist-mode artifact) entry was “inactive”.
Turning to `O=C(Nc1ccccc1)OCc1cc(-c2ccc(Cl)cc2)on1`, the calcium response (agonist-mode artifact) result was “inactive”.
`S=c1[nH]nc(-c2cccnc2)n1/N=C/C(Cl)=C\c1ccccc1`: the calcium response (agonist-mode artifact) result is “inactive”.
For the compound `C#CCOc1ccc(/C=C2/C(=O)ON=C2C)cc1OCC`, the calcium response (agonist-mode artifact) result is “inactive”.
In the case of `Nc1ccccc1SC(C[N+](=O)[O-])c1ccccc1` (configuration not stated), the calcium response (agonist-mode artifact) is 26% (active).
In the case of `O=C1Nc2ccc(Br)cc2/C1=N/N=C/C1=C(N2CCOCC2)C(=C\c2ccccc2)/CC1`, the calcium response (agonist-mode artifact) result is “inactive”.
On to `Cc1ccc(S/C(=N\S(=O)(=O)c2ccc(Cl)cc2)c2ccccc2)cc1`, for which the calcium response (agonist-mode artifact) was 25% (active).
For the compound `Cc1ccc(NC(=O)c2c(NC(=O)CCC(=O)O)sc3c2CCCCC3)cc1`, the calcium response (agonist-mode artifact) result was “inactive”.
On to `C1=C(N2CCOCC2)/C(=C/c2nc3ccccc3[nH]2)CC1`, for which the calcium response (agonist-mode artifact) is 185% (active).
In the case of `COc1ccc(NCc2nnc(SCc3ccccc3)n2-c2ccc(OC)cc2)cc1`, the calcium response (agonist-mode artifact) entry is “inactive”.
In the case of `COC(=O)Cn1cc(/C=C/[N+](=O)[O-])c2ccccc21`, the calcium response (agonist-mode artifact) is 11.5% (active).
Take `C#CCOc1ccc(/C=C2/C(=O)NN(c3ccccc3)C2=O)cc1OC`: the calcium response (agonist-mode artifact) entry is “inactive”.
Regarding `CCC(c1nnnn1Cc1ccco1)N(Cc1cc2cc(OC)ccc2[nH]c1=O)C1CCCCC1` (configuration not stated), the calcium response (agonist-mode artifact) result is “inactive”.
For `COc1cc(/C=C2/SC(=S)N(Cc3ccccc3)C2=O)cc(OC)c1O` the value was 37.5% (active); for `O=C(Nc1ccc(Cl)cc1)OCc1cc(-c2ccccc2)on1`, “inactive”.
Take `O=C(O)C(c1ccccc1)N1C(=O)/C(=C\c2ccc(-c3cccc(Cl)c3)o2)SC1=S` (configuration not stated): the calcium response (agonist-mode artifact) was 599% (active).
`CNCC(O)c1ccc(O)c(O)c1` (configuration not stated): the calcium response (agonist-mode artifact) result is “inactive”.
Turning to `COc1ccc(/C=C/C(=O)c2ccc(OC)cc2O)cc1`, the calcium response (agonist-mode artifact) is 11.5% (active).
Turning to `Cc1ccc(-c2c3c(=O)n(C)c(=O)n(C)c3cn2-n2cnnc2)cc1`, the calcium response (agonist-mode artifact) entry was “inactive”.
Take `Cc1ccsc1/C=N/n1c(=S)[nH]nc(C)c1=O`: the calcium response (agonist-mode artifact) result was “inactive”.
On to `O=C(/C=C/c1ccc(Cl)c([N+](=O)[O-])c1)c1cccnc1`, for which the calcium response (agonist-mode artifact) entry was “inactive”.
For `COc1cc(/C=C2/C(=O)ON=C2C)ccc1OCc1ccccc1F` the value was 222% (active); for `COc1ccc2c(c1OC)C(=O)OC2Nc1nc(-c2ccccc2)cs1` (configuration not stated), “inactive”.
Consider `Oc1ccc(-c2[nH]ncc2-c2nc3ccccc3s2)c(O)c1`, for which the calcium response (agonist-mode artifact) result was “inactive”.
As to `COc1ccc(/C(O)=C2/C(=O)C(=O)N(c3nc(C)c(C)s3)C2c2ccco2)cc1` (configuration not stated), the calcium response (agonist-mode artifact) entry was “inactive”.
`Cn1c(-c2ccco2)nc2cc3ccccc3cc21`: the calcium response (agonist-mode artifact) entry is “inactive”.
For the compound `c1ccc(C[C@H]2CNCCN2CCC23CC4CC(CC(C4)C2)C3)cc1`, the calcium response (agonist-mode artifact) entry was “inactive”.
On to `Cc1nn(C(C)C(=O)N2CCOCC2)c(=O)c2nn(-c3ccccc3)c(C)c12` (configuration not stated), for which the calcium response (agonist-mode artifact) entry is “inactive”.
For `O=C(CCN1CCc2ccccc2C(O)(c2ccccc2)C1)c1ccc2c(c1)OCCO2` (configuration not stated), the calcium response (agonist-mode artifact) is 11.5% (active).
As to `Cc1nc(-c2ccccc2)sc1C(=O)/C=C/c1ccccc1`, the calcium response (agonist-mode artifact) was 22.5% (active).
For `Cc1ccc(C)c(Cn2nnc3c(=O)[nH]c(C(=O)Nc4ccc(F)cc4)nc32)c1` the value was “inactive”; for `COc1ccc(C(C[N+](=O)[O-])n2nc(C)cc2C)cc1` (configuration not stated), 16% (active).
Turning to `CCc1nnc(NS(=O)(=O)c2ccc(N=Cc3c(C)[nH]n(-c4ccc(C)cc4)c3=O)cc2)s1`, the calcium response (agonist-mode artifact) result was “inactive”.
As for `O=[N+]([O-])c1c(NCCO)cc(Sc2nc3ccccc3s2)c2nonc12`, the calcium response (agonist-mode artifact) is 114% (active).
For the compound `CCOC(=O)C1CCN(C(c2cc3cc(C)cc(C)c3[nH]c2=O)c2nnnn2C2CCCCC2)CC1` (configuration not stated), the calcium response (agonist-mode artifact) entry is “inactive”.
Take `Cc1noc(NS(=O)(=O)c2ccc(N/C=C/C(=O)c3ccccc3)cc2)c1C`: the calcium response (agonist-mode artifact) result is “inactive”.
For `Cc1ccc(/C=C2\CCn3c2nc2cc(C(=O)O)ccc2c3=O)c(C)c1` the value was “inactive”; for `O=C1c2ccccc2NC(c2ccc(-c3cccc(Cl)c3)o2)N1O` (configuration not stated), “inactive”.
As to `O=C(/C=C/c1ccc(Cl)c([N+](=O)[O-])c1)c1ccc(O)cc1`, the calcium response (agonist-mode artifact) result is “inactive”.
As for `O=C(O)c1ccc2c(c1)C(=O)N(c1ccc(/C=C/C(=O)c3ccccc3)cc1)C2=O`, the calcium response (agonist-mode artifact) entry was “inactive”.
In the case of `Nc1cccc(-c2cc(-c3ccccc3)nc(-c3cccc(N)c3)n2)c1`, the calcium response (agonist-mode artifact) entry was “inactive”.
For `COc1cc2c(cc1O)C(SC)=NC(C)(C)C2` the value was “inactive”; for `O=C(/C=C/Sc1ncn[nH]1)c1ccc(Cl)cc1`, 9% (active).
For the compound `O=[N+]([O-])/C=C/c1ccc2c(ccn2Cc2ccccc2)c1`, the calcium response (agonist-mode artifact) was 104% (active).
With `Cc1cc(C)nc(S/C=C/C(=O)c2ccccc2)n1`, the calcium response (agonist-mode artifact) entry is “inactive”.
In the case of `Cc1ccc(SC(CC(=O)c2ccc(C(C)(C)C)cc2)C(=O)O)cc1` (configuration not stated), the calcium response (agonist-mode artifact) result was “inactive”.
Consider `Oc1ccc(/C=N/Nc2ccc(C(F)(F)F)cn2)cc1O`, for which the calcium response (agonist-mode artifact) entry is “inactive”.
On to `C=C(C)C(=O)O[C@H]1C/C(C)=C\C(=O)/C=C(\C)[C@H](O)[C@@H]2OC(=O)C(=C)[C@@H]21`, for which the calcium response (agonist-mode artifact) entry was “inactive”.
With `CC(=O)Nc1ccc(S(=O)(=O)Nc2nc(-c3ccc(C(C)(C)C)cc3)cs2)cc1`, the calcium response (agonist-mode artifact) result was “inactive”.
For `CC(C)Cc1nc(Nc2ccc(S(=O)(=O)N3CCCC3)cc2)c2nnn(Cc3ccccc3)c2n1` the value was “inactive”.
